# In ChEMBL document CHEMBL1156829:
# The full ranking holds about 5,400 compounds; the median of “IFI” is about 2, and the highest 2% start at about 22. This is one part of a sample in which the highest values are shown more often than they occur.
# Test: NOVARTIS: Inhibition Frequency Index (IFI) - the number of HTS assays where a compound showed > 50% inhibition/induction, expressed as a percentage of the number of assays in which the compound was tested.
# Assay type: functional
row,Compound,IFI [%]
1,CC[C@@]1(O)C[C@H](O[C@@H]2CC(N(C)C)[C@@H](O[C@@H]3C[C@@H](O)[C@@H](O[C@@H]4CCC(=O)[C@@H](C)O4)C(C)O3)[C@@H](C)O2)c2c(cc3c(c2O)C(=O)c2c(O)ccc(O)c2C3=O)[C@H]1C(=O)OC (stereo not given in full),21.4
2,C=CC(C)(CCC=C(C)C)c1ccc2c3c(c[nH]c13)CC(CO)NC(=O)C(C(C)C)N2C (stereo not given),11.3
3,CCN1C(=Cc2sc3ccccc3[n+]2CC)[Se]c2ccccc21,22.6
4,O=C(NNc1cccc(F)n1)C(F)(F)F,1.25
5,CCCN[P+](CC(C)C)(NCCC)NCCC,10.9
6,CC1=CC(=O)OC[C@]23CCC(C)=C[C@H]2O[C@@H]2C[C@@H](OC(=O)C=CC=CC(=O)OCC1)[C@@]3(C)[C@]21CO1,22.6
7,CC=C[C@H]1O[C@@](O)([C@@H](C)C(O)C(C)[C@H]2OC(=O)C(OC)=CC(C)=C[C@@H](C)[C@@H](O)[C@@H](C)[C@@H](O)C(C)CC(C)=CC=C[C@@H]2OC)C[C@@H](O[C@H]2C[C@@H](O)[C@H](OC(N)=O)[C@@H](C)O2)[C@@H]1C (stereo not given in full),15.5
8,CN1CCc2cc3c(c4c2C1Cc1ccccc1-4)OCO3 (stereo not given),6.17
9,CC1=C[C@H]2O[C@@H]3C[C@H]4OC(=O)C=CC=C[C@H]([C@@H](C)O)OCC[C@@H](C)[C@H](O)C(=O)OC[C@@]2(CC1)[C@]4(C)[C@@]31CO1,24.5
10,COc1cc2c3cc1Oc1c(OC)c(OC)cc4c1C(Cc1ccc(O)c(c1)Oc1ccc(cc1)CC3N(C)CC2)N(C)CC4 (stereo not given),7.14
11,C[n+]1c2n(c3ccccc31)N=C(c1ccccc1)C[Se]2,3.7
12,O=C1CN=C(c2ccccc2Cl)c2cc(Cl)ccc2N1Cc1cccc([N+](=O)[O-])c1,1.92
13,OC1(c2ccc(Cl)c(C(F)(F)F)c2)CCN(CCOC2c3ccccc3CSc3ccc(Cl)cc32)CC1 (stereo not given),2.38
14,CCOC(=O)c1c(S(=O)(=O)Nc2ccc(C(C)(C)C)cc2)c(-c2ccccc2)n(-c2ccccc2)c1C,3.09
15,Cn1ccnc1C(=O)NNc1ncc(C(F)(F)F)cc1Cl,13.3
16,CC1=CC(=O)OC[C@]23C[C@H](O)C(C)=C[C@H]2O[C@@H]2C[C@@H](OC(=O)C=CC=CC(=O)OCC1)[C@@]3(C)[C@]21CO1,22.6
17,CCCCCCCc1cc(O)c2c3c(c(=O)oc2c1)CCC(C)C3 (stereo not given),0
18,C/C=C1/C[C@H]2[C@@H](OC)Nc3cc(O)c(OC)cc3C(=O)N2C1,28.6

row,Compound,IFI [%]
1,CCC(=O)OC(C(C)C(=O)O)C(C)C1OC2(CCC(C)(C3CCC(C)(C4OC(C5OC(O)(CO)C(C)CC5C)CC4C)O3)O2)CC(O)C1C (stereo not given),8.62
2,C=CC1CN2CCC1CC2[C@@H](OC(=O)c1ccc(C(C)(C)C)cc1)c1ccnc2ccc(OC)cc12 (stereo not given in full),0
3,CC[C@H]1CN2CC[C@H]1C[C@H]2[C@H](O)c1ccnc2ccccc12,5.17
4,CCCCCc1cc(O)c2c3c(c(=O)oc2c1)CN(C)CC3,2.29
5,CCOC(=O)c1ccc2nc(C)cc(Nc3ccc(N4CCCCC4)cc3)c2c1,1.12
6,CS/C(Cl)=C(/NC(C)=O)[P+](c1ccccc1)(c1ccccc1)c1ccccc1,5.34
7,C=C[C@H]1CN2CC[C@H]1C[C@H]2[C@H](OC(=O)CC)c1ccnc2ccccc12,1.87
8,CCOc1ccc2nccc([C@@H](O)[C@@H]3C[C@@H]4CCN3C[C@@H]4CC)c2c1,3.82
9,C=C1[C@@H](C)[C@H]2[C@H](Cc3ccccc3)NC(=O)[C@]23C(OC(C)=O)C=C[C@@](C)(O)C(=O)[C@@H](C)CC=C[C@H]3[C@@H]1O (stereo not given in full),6.9
10,COc1ccc2c(c1)CC1c3c(cc4c(c3-2)OCO4)CCN1C (stereo not given),25
11,O=C1Cc2ccccc2C(=C2CCNCC2)c2ccsc21,0
12,C=C[C@H]1CN2CC[C@H]1C[C@H]2[C@H](OC(=O)CCCC)c1ccnc2ccccc12,4.59
13,Cc1ccc(O)c(C(=O)c2c[nH]c(-c3nc4ccccc4[nH]3)c2)c1,0
14,CCC1CC2CCC(O2)C(C)C(=O)OC(C)CC2CCC(O2)C(C)C(=O)OC(CC)CC2CCC(O2)C(C)C(=O)OC(C)CC2CCC(O2)C(C)C(=O)O1 (stereo not given),24.1
15,CC1CC2CCC(O2)C(C)C(=O)O[C@H](C)CC2CCC(O2)C(C)C(=O)OC(C)CC2CCC(O2)C(C)C(=O)O[C@H](C)CC2CCC(O2)C(C)C(=O)O1 (stereo not given in full),19.2
16,C[C@@H]1C[C@H]2CC[C@H](O2)[C@H](C)C(=O)O[C@@H](C)C[C@@H]2CC[C@@H](O2)[C@@H](C)C(=O)O[C@H](C)C[C@H]2CC[C@@H](O2)[C@H](C)C(=O)O[C@@H](C)C[C@@H]2CC[C@@H](O2)[C@@H](C)C(=O)O1,12.5
17,Cc1onc(O)c1CC(N)C(=O)O (stereo not given),0
